GLS inh: glutaminase GLS (human) inhibition; O94925; GLS enzymatic activity, qHTS titration; Potency, µM (doses to about 45.5 µM), actives largely listed as inhibitors; hit rate 0.21% among 410,000
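Enzyme dispensed in phosphate buffer (45 mM, pH 8.2, 0.02% Tween-20), compounds pinned in, then 1 mM L-glutamine solution and the glutamate oxidase–HRP–Amplex Red mix added; fluorescence read immediately and again after 30 min at room temperature.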
G9a inh: blocks human histone lysine methyltransferase G9a | Potency, µM (series often up to 102 µM), actives largely listed as inhibitors | Q96KQ7 | hit rate 8.8% among 350,000 | G9a H3K9 monomethylation, AlphaScreen, 2 h; also: nearly all actives have a fitted effect of over 75% in size
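Signal arises when biotinylated H3K9 peptide, once monomethylated, bridges streptavidin donor and antibody-captured acceptor beads. Enzyme at 20 nM was preincubated 15 min with test compounds; peptide 500 nM and SAM 20 uM then reacted for 2 h.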
HP1b binding inh: blocks HP1-beta chromodomain binding to methylated histone tails | AlphaScreen HP1-beta / biotin-H3K9me3 peptide binding | P83916 | hit rate 0.56% among 390,000 | Potency, µM (top dose mostly 114 µM), hits mostly inhibitors; also: nearly all actives have a fitted effect of over 70% in size
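Compound inhibition of the preformed complex between 50 nM HP1-beta and 50 nM biotinylated H3K9me3 peptide was read by AlphaScreen. Buffer was PBS pH 7.4 with 0.01% Tween-20. Incubations ran 30 min at room temperature, with 10 ug/mL donor/acceptor beads.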
BAZ2B inh: BAZ2B (human) inhibition | AID 504333 | Potency, µM (doses to about 114 µM), hits mostly inhibitors | Q9UIF8 | AlphaScreen BAZ2B-H3K14Ac peptide displacement | hit rate 4.4% among 360,000; also: nearly all actives have a fitted effect of over 60% in size
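Inhibition is scored as reduced AlphaScreen emission. The BAZ2B/b-H3(5-23)K14Ac complex (50 nM each) in PBS pH 7.4, 0.01% Tween-20 meets compound (up to 110 uM) for 30 min at RT before bead addition.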
JMJD2A Tudor: JMJD2A Tudor domain (human) inhibition | O75164 | AlphaScreen JMJD2A-Tudor / H3K4me3 peptide binding | Potency, µM (titrated, usually from 114 µM), actives largely listed as inhibitors | hit rate 4.4% among 390,000; also: nearly all actives have a fitted effect of over 50% in size
Target sequence (O75164 whole entry, looked up, the tested form may be a part): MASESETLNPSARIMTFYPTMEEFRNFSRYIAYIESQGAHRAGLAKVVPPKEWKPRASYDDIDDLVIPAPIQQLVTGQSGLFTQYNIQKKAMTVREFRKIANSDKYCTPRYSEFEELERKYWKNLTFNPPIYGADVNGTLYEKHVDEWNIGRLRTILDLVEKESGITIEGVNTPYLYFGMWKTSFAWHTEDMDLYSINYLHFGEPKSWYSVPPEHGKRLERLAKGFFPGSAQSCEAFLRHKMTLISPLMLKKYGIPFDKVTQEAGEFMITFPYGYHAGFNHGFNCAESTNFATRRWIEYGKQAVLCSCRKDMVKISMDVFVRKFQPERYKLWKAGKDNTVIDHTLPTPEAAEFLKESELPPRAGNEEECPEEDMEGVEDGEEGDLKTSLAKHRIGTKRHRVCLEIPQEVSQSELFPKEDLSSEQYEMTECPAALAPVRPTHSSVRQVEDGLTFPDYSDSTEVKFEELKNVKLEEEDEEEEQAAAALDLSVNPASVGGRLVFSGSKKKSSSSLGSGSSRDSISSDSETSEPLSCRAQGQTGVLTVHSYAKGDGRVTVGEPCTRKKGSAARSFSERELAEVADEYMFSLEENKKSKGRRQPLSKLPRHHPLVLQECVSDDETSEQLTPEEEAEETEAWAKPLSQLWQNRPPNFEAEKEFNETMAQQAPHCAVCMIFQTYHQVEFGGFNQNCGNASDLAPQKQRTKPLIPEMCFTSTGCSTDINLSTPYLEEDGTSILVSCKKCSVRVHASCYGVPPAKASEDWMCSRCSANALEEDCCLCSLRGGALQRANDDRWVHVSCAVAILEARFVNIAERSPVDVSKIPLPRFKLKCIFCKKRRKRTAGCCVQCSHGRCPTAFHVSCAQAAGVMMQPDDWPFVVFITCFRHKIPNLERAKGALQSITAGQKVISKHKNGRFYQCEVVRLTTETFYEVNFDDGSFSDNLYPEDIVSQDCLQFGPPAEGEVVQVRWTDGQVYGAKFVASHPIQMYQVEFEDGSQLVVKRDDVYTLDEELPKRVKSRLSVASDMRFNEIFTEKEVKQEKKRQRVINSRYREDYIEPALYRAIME
Large screens that a line does not name were inactive. This is a sample that favours compounds with a hit; in the whole collection about 10% have one here. Calls follow the shape of the dose curve; as a rule, active = well fitted curve in the direction sought with a large enough effect; inconclusive = small, poorly fitted or top-dose-only effect, or another doubt; inactive = no such curve, though single readings can be large; an effect the other way counts as inactive or inconclusive.

CCNc1nc(CN2CCOCC2)nc2sc3c(c12)CCC3	none
COc1cccc(-c2nc(N3CCCCC3C)c3ccccc3n2)c1O (stereo not drawn)	G9a inh 45µM, BAZ2B inh inconclusive, JMJD2A Tudor 40µM
CCc1nn(CC(=O)NCCCN2CCc3ccccc3C2)c(=O)c2cc3sccc3n12	G9a inh 45µM
CN(CC(=O)Nc1ccccc1Cl)C(=O)c1ccc(N2CCCCCC2)c([N+](=O)[O-])c1	G9a inh inconclusive, BAZ2B inh inconclusive, JMJD2A Tudor inconclusive
CC(C)C(=O)N(c1ccc2oc(=O)sc2c1)S(=O)(=O)c1ccccc1	G9a inh 3.2µM, JMJD2A Tudor inconclusive
O=C(O)c1cc(O)c2c(c1)[C@@H]([C@H]1c3cc(C(=O)O)cc(O)c3C(=O)c3c(O[C@@H]4O[C@H](CO)[C@@H](O)[C@H](O)[C@H]4O)cccc31)c1cccc(O[C@@H]3O[C@H](CO)[C@@H](O)[C@H](O)[C@H]3O)c1C2=O	GLS inh 1.8µM, HP1b binding inh 1.3µM, JMJD2A Tudor 0.89µM (no result: G9a inh, BAZ2B inh)
COc1ccc(C2c3sc(=O)[nH]c3SC3C(=O)N(c4ccccc4)C(=O)C32)cc1 (stereo not drawn)	G9a inh 8.91µM, BAZ2B inh inconclusive, JMJD2A Tudor inconclusive
CCn1cnc2c(=O)oc3ccc(S(=O)(=O)Nc4ccc(OC)cc4)cc3c21	none
CC1=C(C(=O)Nc2ccccc2)C(c2ccncc2)C(C#N)=C(SCC(=O)NC(C)C)N1 (stereo not drawn)	G9a inh 11.2µM
COc1ccccc1NC(=O)CCNS(=O)(=O)c1ccc2[nH]c(=O)oc2c1	JMJD2A Tudor 35.5µM
OCC[C@@H]1C[C@H](O)[C@@H](O)[C@@]2(OCCc3cc(Cl)ccc32)O1	none (no result: G9a inh, HP1b binding inh, BAZ2B inh, JMJD2A Tudor)
CCS(=O)(=O)N1CCN(Cc2ccc([N+](=O)[O-])cc2)CC1	G9a inh inconclusive, HP1b binding inh inconclusive, BAZ2B inh 50µM, JMJD2A Tudor 5.6µM
Cc1ccc(-n2nnnc2CNC(=O)c2cc(C(F)(F)F)cc(C(F)(F)F)c2)cc1C	none
COc1ccc(NC(=O)CN(C)CC(=O)NC2CCCCC2C)cc1 (stereo not drawn)	G9a inh 28µM
N#Cc1cc([N+](=O)[O-])cnc1N(CCO)CCO	G9a inh 7.1µM
O=C(CN1CCN(CC(=O)Nc2ccccc2C(F)(F)F)CC1)Nc1ccccc1F	G9a inh 32µM
C=CCn1cc(/C=N/Nc2nc3ccccc3[nH]2)c2ccccc21	GLS inh inconclusive, G9a inh 50µM, HP1b binding inh inconclusive, BAZ2B inh 40µM, JMJD2A Tudor 40µM
CCOc1ccc(N(CC)S(=O)(=O)N2CCCC(C(=O)NCCc3ccccc3OC)C2)cc1 (stereo not drawn)	none
Cc1ccc(NCC(O)C(O)C(O)CO)cc1C (stereo not drawn)	G9a inh inconclusive
Cn1c(=O)n(C)c2cc([N+](=O)[O-])c(N3CCN(S(C)(=O)=O)CC3)cc21	BAZ2B inh 50.1µM
Cc1ccc2c(c1)NC(=O)CC(c1ccccc1)=N2	none
CCN(CC(=O)Nc1ccc(OC)cc1)CC(=O)Nc1ccc2c(c1)OCO2	G9a inh inconclusive
Cc1ccccc1NC(=O)c1cccc(S(=O)(=O)Nc2cccc(C(=O)O)c2)c1	none (no result: G9a inh)
S=c1nc(COc2ccccc2)[nH]c2ccccc12	G9a inh 18µM
CC(=O)c1ccc(NC(=O)Cc2cccs2)cc1	G9a inh inconclusive, BAZ2B inh 50µM, JMJD2A Tudor inconclusive
CCOC(=O)c1cc2c(C)n(-c3ccc(C)cc3)c(C)c2ccc1=O	HP1b binding inh inconclusive, BAZ2B inh 45µM, JMJD2A Tudor inconclusive (no result: G9a inh)
O=C(c1cnccn1)N1CCC[C@@]2(CCN(c3ccccn3)C2)C1	none (no result: GLS inh, HP1b binding inh, BAZ2B inh, JMJD2A Tudor)
COc1cc(CCC(=O)Nc2cccc(C(F)(F)F)c2)cc(OC)c1OC	G9a inh 45µM
O=C(CCc1nnc2ccc(NCc3ccccc3)nn12)NC1CCCCC1	BAZ2B inh inconclusive, JMJD2A Tudor inconclusive
S=C(NCCN1CCOCC1)Nc1ccc(Cl)cc1	none
CC1=NN(C(N)=S)C(=O)C1N=Nc1ccc(Cl)cc1 (stereo not drawn)	G9a inh 71µM, HP1b binding inh inconclusive, JMJD2A Tudor inconclusive
CCOC(=O)c1c(S(=O)(=O)NCC(=O)N2CCN(c3cccc(Cl)c3)CC2)c(C)n(C)c1C	none
CCCCCOc1ccc2oc(=O)c3c(c2c1)CCCN3C(=O)CN1CCCC(C(=O)OCC)C1 (stereo not drawn)	none
O=C(NCCCO)c1ccc2nc(-c3ccco3)c(-c3ccco3)nc2c1	G9a inh 7.1µM, HP1b binding inh inconclusive, BAZ2B inh 50µM, JMJD2A Tudor 50µM
CN(C(=O)CSc1nc2ccccc2n1CC(=O)N(C)C1CCCCC1)c1ccccc1	none
Cc1ccc(Cl)cc1N1CCN(C2(c3ccccc3)C(=O)c3ccccc3C2=O)CC1	G9a inh inconclusive, BAZ2B inh inconclusive, JMJD2A Tudor inconclusive
Cc1ccc(N(CCC#N)C(=O)COC(=O)C2=COCCO2)cc1	G9a inh 40µM
CCCN(CCC)S(=O)(=O)c1ccc(N2CCCC2=O)c([N+](=O)[O-])c1	none
COc1ccc(CC2SC(=Nc3ccc(F)cc3)NC2=O)cc1 (stereo not drawn)	G9a inh 56.2µM
S=C(Nc1ccc2nc(-c3ccccn3)c(-c3ccccn3)nc2c1)N1CCCCCC1	G9a inh 20µM
CCSc1ncc(Cl)c(C(=O)Nc2nnc(CC)s2)n1	G9a inh inconclusive
O=C(c1ccco1)N1N=C(c2ccccc2O)CC1c1cccs1 (stereo not drawn)	none (no result: G9a inh, HP1b binding inh, BAZ2B inh, JMJD2A Tudor)
N#Cc1c(NC(=O)CSc2n[nH]c(Cc3ccccc3)n2)oc(-c2ccccc2)c1-c1ccccc1	G9a inh 3.5µM, JMJD2A Tudor inconclusive
CCC(CO)Oc1cc(NC(=O)c2ccccc2[N+](=O)[O-])c2ncn(C(C)C)c2c1 (stereo not drawn)	none (no result: G9a inh, BAZ2B inh)
CC1=NN(c2ccc(C)cc2)C(=O)/C1=C\C=C\c1ccccc1	G9a inh 4.5µM, HP1b binding inh 5.6µM, BAZ2B inh 2.5µM, JMJD2A Tudor 4.5µM
COc1cccc(/C=C2\C(=O)C(=O)c3ccccc32)c1	G9a inh 50µM, BAZ2B inh inconclusive, JMJD2A Tudor inconclusive
COc1cc(/C=N/n2c(COc3ccccc3)n[nH]c2=S)cc(OC)c1OC(C)=O	G9a inh 10µM, JMJD2A Tudor inconclusive
C[C@H]1CN([C@@H](C)CO)C(=O)CCCn2nncc2CO[C@H]1CN(C)S(=O)(=O)c1ccc(Oc2ccccc2)nc1	none (no result: G9a inh, HP1b binding inh, BAZ2B inh, JMJD2A Tudor)
COc1ccccc1NC(=O)c1oc2ccccc2c1NC(=O)c1cccc(OC)c1OC	none
CC(c1ccc(F)cc1)n1c(Cn2ncc3ccccc3c2=O)n[nH]c1=S (stereo not drawn)	JMJD2A Tudor 13µM
Cc1nnc(SCC(=O)Nc2sc3c(c2C#N)CCCCC3)n1N	G9a inh 14.1µM
Cc1ccccc1OCC(=O)NC(Cc1c[nH]c2ccccc12)C(=O)O (stereo not drawn)	none
CC(C)C(C(=O)Nc1sc2c(c1C#N)CCCCC2)N1C(=O)c2ccccc2C1=O (stereo not drawn)	G9a inh inconclusive, BAZ2B inh 50.1µM
CC(C)[C@H](NS(=O)(=O)c1cccc(C(F)(F)F)c1)C(=O)OCC(=O)NC(=O)NCc1ccco1	JMJD2A Tudor inconclusive (no result: G9a inh, BAZ2B inh)
COc1ccc(/C([O-])=C(/C(=S)Nc2ccc(C)c(C)c2)n2c[n+](C)c3ccccc32)cc1OC	G9a inh 45µM
CCCCn1c(=O)[nH]c(=O)c2c1nc(CN1C(=O)c3ccccc3S1(=O)=O)n2CCC	none
CCOc1ccc(CN2CCN(C(=O)c3ccco3)CC2)cc1	G9a inh 32µM, HP1b binding inh inconclusive, JMJD2A Tudor 20µM
